Bioassay records from PubChem.
SW480 rereplic = inducers of DNA re-replication in SW480 colon cancer cells. SW480 DNA re-replication, Hoechst DNA content imaging, 48 h. Potency, µM (highest dose often 46.1 µM), usual class: activators. AID 624297. 340,000 compounds, 1.8% hits; note: nearly all actives have a fitted effect of over 55% in size
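Readout is total intensity of Hoechst-stained nuclei, excited at 405 nm and collected at 500-530 nm. Compound treatment lasted 48 hr at 37 C in 5% CO2 before staining.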
MCF10A rereplic = induces DNA re-replication in MCF 10a normal breast cells; AID 624296; 350,000 compounds, 2.9% hits; MCF 10A DNA re-replication, Hoechst nuclear intensity, 48 h; Potency, µM (series often up to 46.1 µM), most hits filed as activators; note: nearly all actives have a fitted effect of over 50% in size
KB-3-1 tox = KB-3-1 parental cell cytotoxicity. KB-3-1 viability, CellTiter-Glo ATP luminescence, 72 h. Potency, µM (top dose mostly 46.1 µM), most hits filed as cytotoxic. 400,000 compounds, 1.4% hits. AID 1347075; note: nearly all actives have a fitted effect of over 60% in size
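Using CellTiter-Glo luminescence, growth of non-resistant KB-3-1 adenocarcinoma cells is assessed 72 h after pin-tool compound addition at 37 °C. Normalized responses across the concentration series yield fitted curves.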
KB-V1 MDR tox = kills drug-selected multidrug resistant KB-V1 cells | KB-V1 MDR cells viability, CellTiter-Glo, 72 h | Potency, µM (doses to about 46.1 µM), most hits filed as cytotoxic | 400,000 compounds, 3.4% hits | AID 1347076; note: nearly all actives have a fitted effect of over 60% in size
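Drug-selected KB-V1 cells, grown in DMEM lacking phenol red with 10% FBS, receive compound titrations; after three days at 37 degrees C, surviving cell ATP is quantified by CellTiter-Glo luminescence and responses normalized and curve-fitted.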
ELG1 DNA repair = blocks ELG1-dependent DNA repair in HEK293T cells; HEK293T ELG1-luciferase reporter, luminescence, 16 h; DNA damage induced by 5-fluorouridine; Potency, µM (series often up to 46.1 µM), hits mostly inhibitors; 330,000 compounds, 2.3% hits; note: nearly all actives have a fitted effect of over 55% in size
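Cells (2,000 per well) received 5-fluorouridine plus test compound or DMSO and were incubated 16 hr at 37 °C, 5% CO2. Luciferase activity was read by luminescence 30 min after ONE-Glo addition; signal suppression marked inhibition of damage-induced ELG1 function.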
Large screens that a line does not name were inactive; ! = not active in a repeat. Compounds with a hit are over-represented: about 8.2% of the library has one in this group of screens. Calls come from the whole dose curve; as a rule, active = well fitted curve in the direction sought with a large enough effect; inconclusive = small, poorly fitted or top-dose-only effect, or another doubt; inactive = no such curve, though single readings can be large; an effect the other way counts as inactive or inconclusive.

Cc1ccccc1-c1ccnc2c(-c3ccc(F)cc3)c(C)nn12	none (no result: SW480 rereplic, MCF10A rereplic, ELG1 DNA repair)
COc1ccc(C(NC(C)=O)c2ccc3cccnc3c2O)cc1OC (stereo not drawn)	KB-3-1 tox inconclusive (no result: SW480 rereplic, MCF10A rereplic, ELG1 DNA repair)
O=C(NCC1CCCO1)c1ccc2c(=O)n(CC3CCCO3)c(=S)[nH]c2c1 (stereo not drawn)	none
COCCNC(=O)C1(C)CCCN(C(=O)Cc2ccc3ccccc3c2)C1 (stereo not drawn)	none (no result: SW480 rereplic, MCF10A rereplic, ELG1 DNA repair)
CCc1ccc(-c2nn(-c3ccc(OC)cc3)c3c2cnc2ccc(OC)cc23)cc1	none (no result: SW480 rereplic, MCF10A rereplic, ELG1 DNA repair)
CCn1c(=S)[nH]c2scc(-c3cccs3)c2c1=O	MCF10A rereplic inconclusive, KB-3-1 tox inconclusive, ELG1 DNA repair inconclusive
CCOC(=O)c1ccccc1NS(=O)(=O)c1ccc(OCC)cc1	SW480 rereplic 11.6µM, MCF10A rereplic 13µM, KB-3-1 tox inconclusive, KB-V1 MDR tox inconclusive, ELG1 DNA repair inconclusive
CC(SC(C)C(=O)NN=Cc1cccc(Cl)c1)C(=O)NN=Cc1cccc(Cl)c1 (stereo not drawn)	SW480 rereplic 9.2µM, MCF10A rereplic 4.1µM, KB-3-1 tox inconclusive, KB-V1 MDR tox inconclusive (no result: ELG1 DNA repair)
CN(Cc1nc2ccccc2c(=O)[nH]1)C(=O)c1cccc(S(=O)(=O)N2CCc3ccccc32)c1	MCF10A rereplic inconclusive, KB-V1 MDR tox 16.4µM, ELG1 DNA repair inconclusive
COc1ccc(NC(=O)c2ccccc2Oc2ccccc2)c(OC)c1	MCF10A rereplic 26µM
COc1ccccc1OCCN1CSC(=S)N(C)C1	SW480 rereplic 2.6µM, MCF10A rereplic 7.3µM, KB-3-1 tox 5.2µM, KB-V1 MDR tox inconclusive, ELG1 DNA repair inconclusive
CCCCN1CCc2c1nc1ccc(Br)cc1c2N	KB-V1 MDR tox 21µM
CC(=NNC(=O)COc1cccc(C)c1)c1cccnc1	KB-V1 MDR tox 16.4µM
COCCNC(=O)c1ccc(C2SCC(=O)N2CCc2ccccc2)cc1 (stereo not drawn)	SW480 rereplic inconclusive
CN(C)c1nc(SCCOC(=O)c2ccccc2)nc(N(C)C)n1	KB-V1 MDR tox inconclusive
COc1cc(C2NCC(c3ccc(Cl)cc3Cl)c3c2[nH]c2ccccc32)cc(OC)c1OC (stereo not drawn)	SW480 rereplic inconclusive, MCF10A rereplic 18µM, KB-3-1 tox 18µM, KB-V1 MDR tox inconclusive
CN(C)/C=N/c1c(C#N)cnn1-c1ccccc1	MCF10A rereplic inconclusive
Cc1ccc(CSc2nnc(-c3cccc(S(=O)(=O)N4CCOCC4)c3)n2CC(C)C)cc1	KB-3-1 tox 23.1µM, KB-V1 MDR tox 4.61µM
COC(=O)c1cc([N+](=O)[O-])c(-n2cncn2)c([N+](=O)[O-])c1	none
CCOC(=O)[C@]12CCCC=C1N(CCc1ccc(OC)c(OC)c1)C(=O)[C@H](CC(=O)N1CCCCC1)C2	KB-V1 MDR tox inconclusive (no result: SW480 rereplic, MCF10A rereplic, ELG1 DNA repair)
CCS(=O)(=O)c1ccc2oc(SCC(=O)NC34CC5CC(CC(C5)C3)C4)nc2c1	KB-V1 MDR tox 15µM
Cc1nnc(SCC(=O)NC2CCCCCC2)n1N	KB-3-1 tox inconclusive
Cc1nc2c(C(=O)N3CCCC3)cnn2c(C)c1Cc1c(F)cccc1Cl	KB-V1 MDR tox 23µM
Cc1ccc2c(/C=C/c3ccc(N(C)C)cc3)ccnc2c1C	KB-V1 MDR tox inconclusive (no result: SW480 rereplic, MCF10A rereplic, ELG1 DNA repair)
CCCn1nnc(NC(=O)Cc2ccc(Cl)cc2)n1	MCF10A rereplic 8.2µM, KB-3-1 tox inconclusive, ELG1 DNA repair inconclusive
CN(c1ccccc1)S(=O)(=O)c1cccc(NC(=O)CC(C)(C)C)c1	KB-V1 MDR tox 2.6µM, ELG1 DNA repair inconclusive
O=C(NC(=S)N1CCN(c2ccc(C(F)(F)F)cc2[N+](=O)[O-])CC1)c1cccs1	MCF10A rereplic inconclusive, KB-V1 MDR tox 15µM
O=C(NCCCn1ccnc1)c1ccc(-c2cccc(C(F)(F)F)c2)o1	none
COc1cccc(C2=CC(=O)C[C@H](c3ccc(Cl)cc3)C2)c1OC	MCF10A rereplic 23µM, ELG1 DNA repair 21µM
CCOC(=O)c1ccccc1NC(=O)Nc1cc2c(cc1N1CCCCC1)n(C)c(=O)n2C	none (no result: SW480 rereplic, MCF10A rereplic, ELG1 DNA repair)
CCOC(=O)c1ccc(Nc2ncnc3ccc(C)cc23)cc1	MCF10A rereplic inconclusive, KB-3-1 tox inconclusive
CCNC(=O)CC1C(=O)N(c2ccc(C)cc2)C(=O)N1CCC(C)C (stereo not drawn)	none
C/C(=N\NC(=O)CCc1c[nH]c2ccccc12)c1cccc([N+](=O)[O-])c1	none
CCc1nc2nc(C)cc(Nc3cc(Cl)ccc3C)n2n1	none (no result: SW480 rereplic, MCF10A rereplic, ELG1 DNA repair)
CCN1C(=O)S/C(=C/c2ccc(Oc3ccc([N+](=O)[O-])cn3)c(OC)c2)C1=O	none
COc1cc(CNCCc2ccccc2)cc(Cl)c1OCc1ccccc1	SW480 rereplic inconclusive, MCF10A rereplic 23µM, KB-3-1 tox inconclusive, KB-V1 MDR tox 18µM
COc1ccc(C(=O)Nc2ccc(Cl)c(S(=O)(=O)Nc3ccccc3OC)c2)cc1	KB-3-1 tox inconclusive, KB-V1 MDR tox 2.3µM, ELG1 DNA repair inconclusive
CCOc1ccc(NC(=O)Cn2nnc(C(=O)NCCc3ccccc3)c2N)cc1	KB-V1 MDR tox inconclusive (no result: SW480 rereplic, MCF10A rereplic, ELG1 DNA repair)
O=C(CSc1ncnc2sc3c(c12)CCCCC3)NCc1ccco1	SW480 rereplic inconclusive, MCF10A rereplic 3.98µM, KB-3-1 tox 7.31µM!, KB-V1 MDR tox inconclusive
CCc1cccc(C)c1NC(=O)Cn1cc2c(n1)CCCCC2	none (no result: SW480 rereplic, MCF10A rereplic, ELG1 DNA repair)
CCCn1nc(C(=O)Nc2cccc(S(=O)(=O)N3CCOCC3)c2)c2ccccc2c1=O	none (no result: SW480 rereplic, MCF10A rereplic, ELG1 DNA repair)
NC(N)=Nc1ccc(/C=C2\C=Cc3ccccc32)cc1	none (no result: SW480 rereplic, MCF10A rereplic, ELG1 DNA repair)
N#Cc1c(NC(=O)c2cnccn2)sc2c1CCCC2	SW480 rereplic 5.8µM, MCF10A rereplic inconclusive, KB-3-1 tox inconclusive, KB-V1 MDR tox 16.4µM, ELG1 DNA repair inconclusive
COCCN(Cc1cc2cc(C)ccc2nc1Cl)C(=O)Nc1ccccc1OC	ELG1 DNA repair 21µM
Cc1cc(NC(=O)CCSc2nc(-c3ccco3)cc(C(F)(F)F)n2)n(-c2ccccc2)n1	ELG1 DNA repair 26µM
C=CCn1c(N)c(C(=O)NCC2CCCO2)c2nc3ccccc3nc21 (stereo not drawn)	SW480 rereplic 9.2µM, KB-V1 MDR tox inconclusive, ELG1 DNA repair 10µM
COc1ccc(CN(C)C(=O)COC(=O)c2ccc(-c3ccccc3)cc2)c(OC)c1OC	none
CC(=O)c1cccc(S(=O)(=O)NCCC(=O)NC2CCCCCC2)c1	SW480 rereplic inconclusive, KB-V1 MDR tox inconclusive
Cn1nccc1C(=O)Nc1sc2c(c1C#N)CCCC2	none
